Compound activity (PubChem BioAssay)
This is a sample that favours compounds with a hit; in the whole collection about 3.5% have one here.
RE007 growth inh – less growth of the S. pombe RE007 Vpr strain. S. pombe RE007 Vpr strain, BacTiter-Glo ATP luminescence, 24 h. Potency, µM (series often up to 92.2 µM), hits mostly inhibitors. 360,000 tested, 0.21% active; active = well fitted falling curve with a large enough effect; inconclusive = small, poorly fitted or top-dose-only effect; inactive = no such curve, though single readings can be large or run the other way; note: nearly all actives have a fitted effect of over 50% in size
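Fission yeast strain RE007, carrying one chromosomally integrated HIV-1 vpr copy, was seeded at OD 0.01 in PMG+AL medium with 23 nL pinned compound. After 24 h at 30 °C and 99% humidity, viability was read by BacTiter-Glo luminescence.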
Sm TGR inh – S. mansoni TGR enzyme inhibition | Q962Y6 | purified TGR, DTNB reduction, TNB absorbance 405 nm | Potency, µM (doses to about 114 µM), actives largely listed as inhibitors | 360,000 tested, 3% active | AID 485364; note: nearly all actives have a fitted effect of over 60% in size
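First, TGR (20 nM dispensed) and NADPH were mixed with compound. Second, a 15 min room-temperature incubation followed. Third, further NADPH and then DTNB were added to start the reaction. Finally, TNB absorbance was monitored kinetically.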
FBPA Giardia inh – inhibitors of Giardia lamblia fructose-1,6-bisphosphate aldolase; purified Giardia FBPA; AID 2451; 290,000 tested, 0.71% active; Potency, µM (highest dose often 59.6 µM), actives largely listed as inhibitors; A8B2U2; note: nearly all actives have a fitted effect of over 55% in size
Target sequence (A8B2U2 whole entry, looked up): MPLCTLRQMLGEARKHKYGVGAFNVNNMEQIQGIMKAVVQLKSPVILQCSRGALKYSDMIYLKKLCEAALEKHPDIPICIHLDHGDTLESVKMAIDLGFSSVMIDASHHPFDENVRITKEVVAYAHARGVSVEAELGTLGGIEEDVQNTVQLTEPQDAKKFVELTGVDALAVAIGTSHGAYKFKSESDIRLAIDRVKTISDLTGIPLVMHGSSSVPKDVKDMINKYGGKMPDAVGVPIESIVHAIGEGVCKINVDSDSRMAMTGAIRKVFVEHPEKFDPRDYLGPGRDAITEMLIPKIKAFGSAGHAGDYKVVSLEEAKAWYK
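Giardia FBPA (40 nM reagent) was preincubated 10 min at RT with compound (up to 57.5 uM final), then substrate plus GAPDH/TPI/NAD/arsenate coupling system with diaphorase/resazurin was added; resorufin fluorescence (525/598 nm) was read after 20 min.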
NS1 function inh – influenza NS1 inhibition; 270,000 tested, 0.4% active; Potency, µM (top dose mostly 46.1 µM); calls by dose curve; note: actives are rising curves; nearly all actives have a fitted effect of over 50% in size
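A cell-based growth assay was used: compounds that relieve NS1-induced slow growth of budding yeast raise OD600. Assay medium was yeast nitrogen base with ammonium sulphate and -URA supplement, pH 6.0, with 2% galactose.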
LmPK inh – inhibitors of Leishmania mexicana pyruvate kinase. purified LmPK, Kinase-Glo ATP luminescence, 1 h. Potency, µM (top dose mostly 57.5 µM), actives largely listed as inhibitors. 290,000 tested, 0.37% active. AID 1721
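Purified LmPK (0.1 nM) with 0.5 mM PEP and 0.1 mM ADP in imidazole buffer pH 7.2 with MgCl2/KCl, 1 h at room temperature. ATP formed was read by luciferase luminescence and normalized to no-enzyme and uninhibited controls.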
Tb PYK inh – inhibitors of Trypanosoma brucei pyruvate kinase. Q57TT1. TbPYK enzyme, Kinase-Glo Plus ATP luminescence, 45 min. Potency, µM (highest dose often 76.8 µM), most hits filed as inhibitors. 410,000 tested, 0.12% active; note: nearly all actives have a fitted effect of over 50% in size
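In this concentration-response screen, enzyme-free wells defined baseline while DMSO plates tracked drift. Each reaction combined TbPYK, substrate, compound and 130 uM ADP for 45 min at room temperature. Kinase-Glo Plus luminescence gave the signal.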
Each line names hits and unclear results; the compound was inactive in the other large screens. Unless noted, calls come from the whole dose curve; as a rule, active = well fitted curve in the direction sought with a large enough effect; inconclusive = small, poorly fitted or top-dose-only effect, or another doubt; inactive = no such curve, though single readings can be large; an effect the other way counts as inactive or inconclusive.

O=[N+]([O-])c1ccc(/C=N/NS(=O)(=O)c2ccc(Cl)cc2)o1	RE007 growth inh inconclusive, Sm TGR inh 13µM
Nc1ccc([As](=O)(O)O)cc1	Sm TGR inh 35.5µM
O=C(COC(=O)c1ccc([N+](=O)[O-])o1)Nc1nc2ccccc2s1	Sm TGR inh 28µM
CCCC(=O)OCCNc1cc(Sc2nccn2C)c2nonc2c1[N+](=O)[O-]	Sm TGR inh 0.398µM
CCOC(=O)N1CCN(CCC(=O)c2ccc(Cl)cc2)CC1	RE007 growth inh 31.6µM
Nc1c(C(=O)NCc2ccco2)c2nc3ccccc3nc2n1CCc1ccc(F)cc1	Sm TGR inh inconclusive, FBPA Giardia inh inconclusive, NS1 function inh inconclusive
c1cncc(CSc2nnc(-c3cccnc3)n2Cc2ccco2)c1	Sm TGR inh inconclusive (no result: RE007 growth inh, Tb PYK inh)
COc1ccc(S(=O)(=O)NCC(c2ccc(N(C)C)cc2)N2CCOCC2)cc1 (stereo not given)	none (no result: RE007 growth inh, FBPA Giardia inh, NS1 function inh, LmPK inh)
COc1ccc(Cl)cc1NC(=O)CN(C)C1CCS(=O)(=O)C1 (stereo not given)	Sm TGR inh 50.1µM (no result: FBPA Giardia inh, NS1 function inh, LmPK inh)
O=C(CN1CCOCC1)Nc1nc2ccc(Br)cc2s1	none (no result: Tb PYK inh)
COc1cc(N2C(=O)C=CC2=O)c(OC)cc1Cl	RE007 growth inh 40µM, Sm TGR inh 0.71µM, FBPA Giardia inh inconclusive, LmPK inh 14µM, Tb PYK inh inconclusive
COc1ccc(NS(=O)(=O)c2cc(Br)cc3c2N(C(=O)C2CC2)CC3)cc1OC	none (no result: RE007 growth inh, FBPA Giardia inh, NS1 function inh, LmPK inh)
CCn1cc(C(=O)N2CCN(c3ccccc3)CC2)c(=O)c2cc(S(=O)(=O)N3CCC(C)CC3)ccc21	none (no result: RE007 growth inh, FBPA Giardia inh, NS1 function inh, LmPK inh)
Cn1c(O)c(C2=NN(C(=O)CCl)C(c3ccccc3)C2)c(=O)n(C)c1=O (stereo not given)	Sm TGR inh 13µM, FBPA Giardia inh inconclusive
Cc1ccc(S(=O)(=O)N2CCn3cccc3C2C)cc1 (stereo not given)	Sm TGR inh inconclusive (no result: FBPA Giardia inh, NS1 function inh, LmPK inh)
CCN(C(=O)c1cc2c(s1)-c1c(C)cccc1OC2)c1ccccc1F	none (no result: RE007 growth inh, FBPA Giardia inh, NS1 function inh, LmPK inh)
O.O=C([O-])CC([S-])C(=O)[O-].[Au+].[Na+].[Na+] (stereo not given)	none (no result: RE007 growth inh, Sm TGR inh, FBPA Giardia inh, NS1 function inh, LmPK inh)
CC(=O)N1CCc2c(sc3c2c(=O)n(-c2ccc(F)cc2)c(=O)n3Cc2ccc(C#N)cc2)C1	none (no result: RE007 growth inh, FBPA Giardia inh, NS1 function inh, LmPK inh)
Cc1ccc(S(=O)(=O)Nc2ccc(NC(=O)/C=C/C(=O)O)cc2)cc1	Sm TGR inh 50µM
NS(=O)(=O)c1ccc(NC(=S)NC(=O)c2ccco2)cc1	Sm TGR inh 56µM, FBPA Giardia inh inconclusive
CC(NC(=O)/C=C/c1ccco1)c1nc2ccccc2n1Cc1cccc(Cl)c1 (stereo not given)	Sm TGR inh 14µM
O=C1CCCc2cc(S(=O)(=O)NCC3CCC(C(=O)Nc4ccccc4F)CC3)ccc2N1 (stereo not given)	none (no result: RE007 growth inh, FBPA Giardia inh, NS1 function inh, LmPK inh)
Cc1ccc2cc(C=C(C#N)C#N)c(Cl)nc2c1	Sm TGR inh 2.82µM
CC1(C)O[C@H]2[C@@H](O1)[C@@H](C(=O)Nc1ccc(F)c(F)c1)O[C@@H]1OC(C)(C)O[C@@H]12	none (no result: RE007 growth inh, FBPA Giardia inh, NS1 function inh, LmPK inh)
CC(C)(C)OC(=O)[C@H](C1N[C@@H](C(=O)O)C(C)(C)S1)N1C(=O)c2ccccc2C1=O (stereo not given in full)	none (no result: RE007 growth inh, Sm TGR inh, FBPA Giardia inh, LmPK inh, Tb PYK inh)
O=C(Nc1nc2c(F)cccc2s1)c1ccc(S(=O)(=O)N2CCOCC2)cc1	none (no result: RE007 growth inh, FBPA Giardia inh, NS1 function inh, LmPK inh)
COc1ccc(-c2nc(S(=O)(=O)c3ccc(C)cc3)c(N3CCCCC3)o2)cc1	Sm TGR inh 10µM (no result: RE007 growth inh, FBPA Giardia inh, NS1 function inh, LmPK inh)
CN1CCN(c2ncc3nc(-c4ccc(Cl)cc4)c(=O)n(CCC#N)c3n2)CC1	none (no result: RE007 growth inh, Sm TGR inh, NS1 function inh, LmPK inh)
COc1cc(C2C=C(C(=O)O)Nc3ncnn32)ccc1O (stereo not given)	none (no result: RE007 growth inh, FBPA Giardia inh, NS1 function inh, LmPK inh)
COc1cccc(NC(=O)Cn2c(=O)n(-c3ccc(CC(=O)NCC4CCCO4)cc3)c(=O)c3ccccc32)c1 (stereo not given)	none (no result: RE007 growth inh, FBPA Giardia inh, NS1 function inh, LmPK inh)
O=c1cccccc1NCc1ccccc1	Sm TGR inh 35.5µM, FBPA Giardia inh 8.89µM, NS1 function inh inconclusive (no result: Tb PYK inh)
O=C1CC(SCc2nc3ccccc3[nH]2)C(=O)N1c1cccc(F)c1 (stereo not given)	RE007 growth inh 32µM, Sm TGR inh inconclusive
Cc1ccc(OCCCC(=O)NC2CCCCC2)cc1	Sm TGR inh 40µM
O=C(Nc1ccccc1)c1nnsc1S(=O)c1ccc(Cl)cc1 (stereo not given)	RE007 growth inh 2.8µM, Sm TGR inh 0.1µM, Tb PYK inh inconclusive
CCN1CCN(C(=S)c2ccc(Cl)cc2)CC1	FBPA Giardia inh 3.97µM, Tb PYK inh inconclusive
COc1ccc(C(NC(=O)/C=C/c2ccco2)c2ccc(OC)cc2)cc1	Sm TGR inh 10µM
O=C(NC(=S)Nc1ccccc1Br)c1ccco1	Sm TGR inh 35µM
